Several values for one entry are separate records, joined by “and”; a condition that tells them apart may be missing. Identical values can stand only once. In all, about 410,000 compounds went through this assay and about 820 (0.2%) were called active. Roughly 2% stayed inconclusive and do not appear here. Calls follow the shape of the dose curve; as a rule, active = well fitted activation curve with a large enough effect; inconclusive = small, poorly fitted or top-dose-only effect; inactive = flat fitted curve, though single readings scatter; cell line not stated here. What follows is part of a selection rich in actives, with near analogues and random picks from the rest. Some structures have more than one record in an assay (separate samples or runs), and their calls can disagree.
Test: A Quantitative High throughput Screen to Identify Chemical Modulators of PINK1 Expression; also: nearly all actives have a fitted effect of over 65% in size; as to activation (PINK1 increase): % of control where 0% means no effect
Details: PINK1 immunofluorescence, high-content cytometry, 24 h; series mostly up to 76.6 µM; activation (PINK1 increase): at the top concentration
Excerpt: The overall goal of this project is to develop new tools for understanding and treating the mitochondrial basis for neurodegenerative disease such as Parkinson's disease (PD). The PINK1 campaign was developed from recent data pointing towards mitochondrial dysfunction as a major contributor to dopaminergic neuron loss. The discovery of PINK1/Parkin mediated mitophagy has highlighted the potential for mitochondrial quality control as a novel target for therapeutic intervention. […] A second aim of this project is the development of chemical probes to study the mechanics of mitochondrial quality control. As the PINK1/Parkin mitophagy pathway is a relative recent discovery, no specific chemical probes are available that modulate the process. Presently, only crude tools that cause nonspecific mitochondrial damage are available. To advance the understanding of mitophagy, specific, well characterized chemicals that target various steps of mitophagy regulation need to be developed. New chemical probes may have the ability to dynamically manipulate mitophagy in model organisms such as rodents and zebrafish, advancing our understanding of the process in development and disease. This HTS campaign seeks to discover an activator of PINK1 expression by modulation at the level of post-translational processing.
The PINK1 assay determines the amount and localization of PINK1 protein in a cell using a combination of immunofluorescence and cell staining. The goal of the assay is to determine small molecules that can increase the expression of Pink1 on or inside the cell's mitochondria (ideally without mitochondrial depolarization) using a stable cell line. Since PINK1 protein is rapidly degraded in un-perturbed cells, compounds that induce the enhancement of PINK1 protein expression are identified by determining PINK1 immunofluorescence in conjunction with a mitochondrial, cell, and nuclear marker post fixation. To facilitate rapid high content screening, the primary assay is run in a decision-based HTS mode where compound titration data collected by laser-scanning microplate cytometers is processed and only promising compound series are passed off for high content drill down.
1 Add cells to black, clear-bottom, low-base 1536-well plates 6 uL (250 cells/well)
2 Incubate in TC incubator (12 hours)
3 Pin compounds or DMSO controls 23 nL (5 concentrations per compound set)
4 Dispense CCCP to control columns
5 Incubate in TC incubator 24 hours
6 Aspirate media and fix cells (5 uL of fixative containing nuclear dye)
7 Incubate 15 minutes at RT
8 Wash in PBSTween (12 uL/well)
9 Wash in PBSTriton (12 uL/well)
10 Aspirate wash and add Blocking buffer (4 uL/well)
12 Aspirate block and add primary antibodies 3.5 (uL/well)
13 Incubate 12 hours at 10 degrees C
14 Wash in PBSTween-20 two times (12 uL/well)
15 Aspirate wash and add secondary antibodies (12 uL/well)
17 Wash in PBSTween (12 uL/well)
18 Wash in PBSTween with cell stain (12 uL/well)
19 Read plates on Acumen EX3 and determine Wells2Cells coordinates
Potency is read from the fitted curve at half-maximal effect.

Structure (SMILES)	Potency	activation (PINK1 increase)
COc1cc(=O)n2c(c1C(=O)NC(C)c1ccco1)CCN(Cc1cc(C)cc(C)c1)CC2 (configuration not stated)	–	0.333% (inactive)
CC(C)C(=O)NC(C)c1nnc2n1CCN(Cc1cccc3ncccc13)CC2 (configuration not stated)	–	-0.848% (inactive)
COc1cc(=O)n2c(c1C(=O)NC(C)c1ccco1)CCN(C(=O)c1cn3ccc(C)cc3n1)CC2 (configuration not stated)	–	0.949% (inactive)
CN(c1ccc2nc3ccccc3c(=O)n2n1)C1CCCCC1	–	0.372% (inactive)
Cc1oc(-c2cccc(NC(=O)c3ccccc3)c2)nc1CNC(=O)c1cnc2ccccn2c1=O	–	0.787% (inactive)
CCCCN(C)S(=O)(=O)c1ccc(C(=O)Nc2sc3c(c2C(N)=O)CC(C)(C)NC3(C)C)cc1	–	-2.36% (inactive)
CCOc1ccc(S(=O)(=O)N2CCN(C(=S)NCC3CCCO3)CC2)cc1 (configuration not stated)	–	1.31% (inactive)
COc1cc2nc(N3CCCN(C)CC3)nc(NC3CC3)c2cc1OC	–	1.39% (inactive)
CCOc1ccc(CCNC(=O)c2csc3c2CCCCC3)cc1	–	2.82% (inactive)
COc1cc(=O)n2c(c1C(=O)N(C)Cc1nccs1)CCN(Cc1ccc(Cl)cc1)CC2	–	1.54% (inactive)
COc1cc2nc(Cl)nc(NC3CC3)c2cc1OC	–	1.67% (inactive)
Cc1ccc(C)c(NC(=S)NCC(c2cccnc2)N2CCOCC2)c1 (configuration not stated)	–	-1.64% (inactive)
CCc1cccc(NC(=S)N(CCN(C)C)C2CCN(C(C)C)CC2)c1	–	-1.23% (inactive)
Cc1ccc(C(=O)Nc2cccc(-c3nc(CNC(=O)c4ccccc4-n4cccn4)c(C)o3)c2)s1	–	1.36% (inactive)
COc1cc(C)c(CN2CCc3nnc(C(C)NC(=O)c4cccnc4)n3CC2)cc1C (configuration not stated)	–	0.397% (inactive)
COc1ccccc1C(=O)N[C@@H]1c2ccccc2C2(CCN(Cc3nc(C(C)C)cs3)CC2)[C@H]1O	–	-1.21% (inactive)
O=C(Nc1ccc2ccccc2c1)Nc1ccc2snnc2c1	44.7 µM (active)	–
CCOc1ccc2nc(N3CCCN(CCCn4cccn4)CC3)nc(C)c2c1	–	-0.633% (inactive)
COc1ccccc1-c1ccc(C(=O)N(C)C(C)c2ccon2)c(N2CCN(c3ccccc3F)CC2)n1 (configuration not stated)	–	1.15% (inactive)
C=CCn1c(C)cc(C2=NNC(=NCC)SC2)c1C	–	0.36% (inactive)
COc1ccc2c(c1)NC(=O)C2CC(=O)N1CCOc2c(cc(-c3cnc4ccccc4c3)cc2OC)C1 (configuration not stated)	–	1.57% (inactive)
CCN1CC=C2C(C#N)=C(N)C(C#N)(C#N)[C@H](c3ccoc3)[C@H]2C1	39.8 µM (active)	–
O=C(CCc1ccccc1)Nc1ccc(NC(=O)C2CCCCC2)nc1	–	9.37% (inactive)
Cc1ccc(NC(=O)Nc2nnc(-c3ccncc3)s2)cc1	15.8 µM (active)	–
CCCOc1ccc(F)cc1-c1cc(C(=O)Nc2ccc(F)c(Cl)c2)[nH]n1	39.8 µM (active)	–

Structure (SMILES)	Potency	activation (PINK1 increase)
Cc1ccc2c(C)nc(N3CCCC(C(=O)NC(C)(C)CO)C3)nc2c1 (configuration not stated)	–	-0.708% (inactive)
N#Cc1ccc[n+](CC(=O)c2ccc(O)c(O)c2)c1	–	0.262% (inactive)
CCCCOc1ccc(C(=O)NO)cc1	–	1.55% (inactive)
CCc1ccc2c(c1)cc(CN(C(=S)Nc1ccccc1Cl)C1CC1)c1nnnn12	12.6 µM (active)	–
O=C(Nc1ccc(N2CCN(C(=O)c3ccccc3)CC2)c(Cl)c1)c1cccnc1	–	-3.19% (inactive)
Cc1ccc(NC(=O)CCC(=O)N2CCC(c3ccccc3)=N2)cc1S(=O)(=O)N1CCCCC1	11.2 µM (active)	–
O=C(CNS(=O)(=O)c1ccc2ccccc2c1)Nc1ccc(F)c(F)c1F	–	6.76% (inactive)
CCOC(=O)c1ccc(NC(=O)c2csc3c2CCCCC3)cc1	–	3.73% (inactive)
CCOC(=O)N1CCN(Cc2ccc3c(c2)CN(C(=O)c2cccc(-n4cccn4)c2)CCO3)CC1	–	-0.805% (inactive)
O=C1COc2ccc(-c3csc(-c4ccc(Cl)cc4)n3)cc2N1	–	5.95% (inactive)
Nc1ccc(/C=C/c2ccnc3ccccc23)c([N+](=O)[O-])c1	–	13.3% (inactive)
CC(C)Cc1cc(C(=O)Nc2cc(Br)ccc2O)no1	44.7 µM (active)	–
Oc1c(Cl)cc(Cl)c(Cl)c1Cc1c(O)c(Cl)cc(Cl)c1Cl	2.82 µM (active)	–
COc1ccccc1CNC(=O)C1CCN(C(=O)[C@@H]2Cc3ccccc3CN2)CC1	–	-0.408% (inactive)
O=C(CCCn1c(SCC(=O)c2ccc(F)cc2)nc2ccccc2c1=O)NCc1ccco1	15.8 µM (active)	–
COc1ccccc1CNC(=O)C1CCN(S(=O)(=O)c2ccc3c(c2)OCCO3)CC1	–	1.24% (inactive)
CC(C)Oc1cc(F)ccc1-c1cc(C(=O)Nc2ccc(F)cc2)[nH]n1	–	1.71% (inactive)
CC(=O)Nc1cc(C(=O)N2CCc3c(Cl)cccc3C2)cc2ncn(CCc3ccccn3)c12	–	-0.966% (inactive)
COc1ccccc1C1CN(CCNC(=O)C2=CCCC2)Cc2ccccc2O1 (configuration not stated)	–	2.63% (inactive)
COc1ccc(CCNC(=O)CCCCn2c(=O)c3ccccc3n(Cc3ccccc3)c2=O)cc1OC	–	1.18% (inactive)
C(=Nc1ccc(/C=C/c2ccnc3ccccc23)cc1)Nc1ccc(/C=C/c2ccnc3ccccc23)cc1	–	-0.124% (inactive)
COc1ccc(CN2CCOc3c(cc(-c4ncc(C(F)(F)F)cc4Cl)cc3OCC3CCCO3)C2)c(O)c1 (configuration not stated)	–	0.559% (inactive)
CCCc1cc(=S)n2c([nH]c3ccccc32)c1C#N	28.2 µM (active)	–
O=C(CCc1ccccc1)Nc1ccc(NC(=O)C2CC2)nc1	–	-1.31% (inactive)
O=C(C(=O)N1CCOc2ccc(CN3CCN(Cc4ccccn4)CC3)cc2C1)c1ccccc1	–	0.0595% (inactive)

Structure (SMILES)	Potency	activation (PINK1 increase)
CN(C)c1ccc(/C=C/c2sc3ccccc3[n+]2C)cc1	44.7 µM (active)	–
CC(C)(C)c1ccc(C(=O)C[n+]2cccc3cc(Cl)ccc32)cc1	–	5.06% (inactive)
O=C(Nc1nnc(S(=O)(=O)N2CCCCCC2)s1)c1cccc(Br)c1	inactive and 28.2 µM (active)	–
O=c1c(CN2CCOc3ccc(CN4CCC(Oc5cccnc5)CC4)cc3C2)coc2ccccc12	–	-0.312% (inactive)
CN1CCN(/[N+]([O-])=N/Oc2ccc([N+](=O)[O-])cc2[N+](=O)[O-])CC1	–	-0.224% (inactive)
COC(=O)c1ccccc1C(=O)NCc1nc(N2CCCC2)c2cccc(C)c2n1	–	-0.339% (inactive)
COc1cccc(C(=O)Nc2ccc3oc(-c4ccc5ccccc5c4)nc3c2)c1	–	-0.987% (inactive)
O=C(NCc1cc(C(F)(F)F)cc(C(F)(F)F)c1)C1CC(c2cccc(F)c2)=NO1 (configuration not stated)	–	9.67% (inactive)
Cc1ccc(OCC(O)CN2CCN(CC(O)COc3ccc(C)cc3Cl)CC2)c(Cl)c1 (configuration not stated)	11.2 µM (active)	–
Cc1c(C(=O)NCC2CCCN(C)C2)cnn1-c1nccc(-c2ccco2)n1 (configuration not stated)	–	0.569% (inactive)
CC1(C)Cc2ccccc2-c2c[nH]c(=O)n21	–	-0.443% (inactive)
COc1ccc(CN(C)CCn2cc(C(=O)N3CCSCC3)nn2)cc1C	–	-0.0428% (inactive)
O=C(Nc1nnc(S(=O)(=O)N2CCOCC2)s1)c1cccc(Br)c1	inactive	–
COc1ccc(C)cc1N1C(=O)[C@@H]2C[C@H]1CN2Cc1cccc(OC)c1O	–	0.987% (inactive)
O=C(NCCN1CCOCC1)c1cnn(-c2nccc(-c3cccs3)n2)c1C1CC1	–	1.85% (inactive)
C/C=C/NNC(=O)Cc1ccc(OC)cc1	–	7.35% (inactive)
CSc1nsc(NC(=O)Nc2ccccc2)n1	22.4 µM (active)	–
CC(/C=C/c1ccco1)=N/NC(=O)C1COc2ccccc2O1 (configuration not stated)	–	9.76% (inactive)
CCC1CN(CCNC(=O)c2cccc(C)n2)Cc2cc(OC)ccc2O1 (configuration not stated)	–	0.509% (inactive)
O=C(CCN1Cc2ccccc2OC(c2ccccc2)C1)N[C@@H]1CS(=O)(=O)C[C@H]1O (some centres not stated)	–	-0.62% (inactive)
CNCCCOc1cc2nc(N3CCCN(C)CC3)nc(NC3CCN(C)CC3)c2cc1OC	–	0.921% (inactive)
O=C(Nc1nnc(S(=O)(=O)N2CCCc3ccccc32)s1)c1cccc(F)c1	–	2.55% (inactive)
Cc1cc(C2=NNC(=Nc3ccc(S(=O)(=O)N4CCOCC4)cc3)SC2)c(C)n1CC1CCCO1 (configuration not stated)	35.5 µM (active)	–
O=C(Nc1ccccc1C(F)(F)F)c1nc(S(=O)(=O)Cc2ccccc2F)ncc1Cl	–	3.33% (inactive)
O=C(CNc1cccc(S(=O)(=O)N2CCCCC2)c1)Nc1ccccc1F	–	0.781% (inactive)

Structure (SMILES)	Potency	activation (PINK1 increase)
Cc1cccc(OCC(O)CN2CCN(S(=O)(=O)c3ccc(C)cc3C)CC2)c1 (configuration not stated)	–	0.654% (inactive)
O=C(N/N=C/c1cccc2cccnc12)[C@H]1C[C@@H]1c1ccccc1	–	-0.0622% (inactive)
Cc1ccc(C(=O)Nc2nc(-c3ccccc3)ns2)cc1	–	14.4% (inactive)
CC(C)(C)C1CCC(NC(=O)c2cnn3c2NC(=C2CC2)C=C3C(F)F)CC1 (configuration not stated)	–	-0.21% (inactive)
O=C(CN1Cc2ccccc2OC(c2ccccc2)C1)N1CCCCC1c1cccnc1 (configuration not stated)	–	0.558% (inactive)
CC(=O)N1CCC(N(C(=O)Nc2ccc(Cl)cc2)C(C)C)CC1	–	0.539% (inactive)
COc1ccccc1C(=O)N[C@@H]1c2ccccc2C2(CCN(C(=O)c3csnn3)CC2)[C@H]1OC	–	-0.317% (inactive)
COCCn1c(=O)c(-c2ccc(OC)cc2)nc2cnc(Oc3cccc(Cl)c3)nc21	–	1.63% (inactive)
COCCN1CCN(C(=O)c2sc3ncnc(NCC4CCCO4)c3c2C)CC1 (configuration not stated)	–	0.389% (inactive)
COc1ccccc1CNc1nc(-c2c(C)noc2C)nc2ccccc12	–	2.49% (inactive)
O=C(CSc1nc2cc3c(cc2c(=O)n1CCC1=CCCCC1)OCO3)NCc1ccco1	–	11.5% (inactive)
COc1cc2nc(N3CCCN(C)CC3)nc(NC(C)C)c2cc1OC	–	2.45% (inactive)
COCc1c(C(=O)NC2CCCCC2)cnn1-c1nccc(-c2ccccc2OC)n1	–	0.512% (inactive)
COc1cc(OC)c(/C=C/c2ccnc3ccccc23)c(OC)c1	–	8.99% (inactive)
Cc1ncc2c(c1CNS(=O)(=O)N(C)C)CCN(C(=O)c1ccccc1F)C2	–	-0.0214% (inactive)
COC(=O)c1c(OCc2ccc(F)cc2)cc(=O)n2c1CCN(Cc1ccc3cccnc3c1)CC2	–	0.408% (inactive)
CC12CCC(C(=O)N(CCC#N)CCC#N)(CC1=O)C2(C)C (configuration not stated)	5.01 µM (active)	–
CN(C)c1ccc(C=Nc2ccc(/C=C/c3ccnc4ccccc34)cc2)cc1	–	-0.636% (inactive)
COc1ccccc1CNC(=O)C1CCN(c2nc3ccccc3o2)CC1	2.82 µM (active)	–
CCOC(=O)c1c(NC(=O)/C=C/c2ccc(OC)cc2)sc2c1CCC(C)C2 (configuration not stated)	–	0.453% (inactive)
CN(C(=O)CSc1nnc(NC(=O)Nc2ccccc2)s1)c1ccccc1	–	1.45% (inactive)
COc1cccc(CN2CCC3(CC2)c2ccccc2[C@@H](NC(=O)c2ccccc2OC)[C@@H]3O)c1	–	2.04% (inactive)
